Test results taken from the supplement of paper PMC11732987, “Enantioselective OTUD7B fragment discovery through chemoproteomics screening and high-throughput optimisation” (Communications Chemistry, 2025).
A number with no mark means an inactive call.

Tests used:
Experiment in all cases: log2 ratio of Biotin-Ahx-Ub-VS probe labelling (fragment/DMSO); higher = less target engagement (more negative = stronger competition), active = hit call of the paper (q ≤ 0.05, log2 ratio ≤ -1)
Conditions in all cases: compound concentration: 200 uM; treatment time: 3 h
[1] = molecular target: T1, ALG13 (UniProt Q9NP73)
T1 sequence (whole entry): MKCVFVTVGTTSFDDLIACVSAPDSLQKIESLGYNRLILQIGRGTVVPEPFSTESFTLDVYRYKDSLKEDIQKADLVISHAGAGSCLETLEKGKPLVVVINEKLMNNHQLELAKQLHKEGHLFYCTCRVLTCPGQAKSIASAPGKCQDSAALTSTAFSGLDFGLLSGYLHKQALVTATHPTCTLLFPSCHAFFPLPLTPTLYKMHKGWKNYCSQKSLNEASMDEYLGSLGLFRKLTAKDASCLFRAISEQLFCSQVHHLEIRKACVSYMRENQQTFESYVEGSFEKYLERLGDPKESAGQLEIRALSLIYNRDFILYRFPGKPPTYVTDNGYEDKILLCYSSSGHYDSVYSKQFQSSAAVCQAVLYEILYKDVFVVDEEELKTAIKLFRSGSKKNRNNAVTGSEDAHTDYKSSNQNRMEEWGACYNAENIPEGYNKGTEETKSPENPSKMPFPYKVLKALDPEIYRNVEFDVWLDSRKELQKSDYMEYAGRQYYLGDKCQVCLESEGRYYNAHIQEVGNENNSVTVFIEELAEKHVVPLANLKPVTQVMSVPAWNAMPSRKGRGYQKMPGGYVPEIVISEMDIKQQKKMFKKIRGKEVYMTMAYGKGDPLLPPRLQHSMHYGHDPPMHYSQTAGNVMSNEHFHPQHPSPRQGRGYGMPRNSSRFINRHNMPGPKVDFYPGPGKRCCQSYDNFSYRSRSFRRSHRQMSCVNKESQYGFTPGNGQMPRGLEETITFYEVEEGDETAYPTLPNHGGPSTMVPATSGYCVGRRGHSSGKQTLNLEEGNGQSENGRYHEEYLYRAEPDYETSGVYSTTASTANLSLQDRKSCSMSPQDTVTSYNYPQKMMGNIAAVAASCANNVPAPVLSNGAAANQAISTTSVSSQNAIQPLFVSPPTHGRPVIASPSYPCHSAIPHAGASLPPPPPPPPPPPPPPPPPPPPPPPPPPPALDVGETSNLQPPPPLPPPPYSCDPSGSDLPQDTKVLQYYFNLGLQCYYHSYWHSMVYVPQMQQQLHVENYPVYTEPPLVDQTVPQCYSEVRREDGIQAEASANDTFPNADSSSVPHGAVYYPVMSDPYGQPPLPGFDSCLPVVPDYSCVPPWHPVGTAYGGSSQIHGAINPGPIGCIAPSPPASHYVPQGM
Outline: (§1)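 Using Biotin-Ahx-Ub-VS at 0.5 µM final for 1 h, DUBs were labelled in HEK293T lysate (495 µg per sample) that had first been treated in triplicate with fragment at 200 µM or vehicle for 3 h. NeutrAvidin enrichment, LysC and trypsin digestion and diaPASEF LC-MS/MS followed. Spectronaut label-free quantities were global-median-normalised. Values are average log2 fragment/vehicle ratios by unpaired t-test, using proteins with ≥2 unique peptides.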

[2] = molecular target: ATXN3 (UniProt P54252)
Outline: as §1

[3] = molecular target: T2, BAP1 (UniProt Q92560)
T2 sequence (whole entry): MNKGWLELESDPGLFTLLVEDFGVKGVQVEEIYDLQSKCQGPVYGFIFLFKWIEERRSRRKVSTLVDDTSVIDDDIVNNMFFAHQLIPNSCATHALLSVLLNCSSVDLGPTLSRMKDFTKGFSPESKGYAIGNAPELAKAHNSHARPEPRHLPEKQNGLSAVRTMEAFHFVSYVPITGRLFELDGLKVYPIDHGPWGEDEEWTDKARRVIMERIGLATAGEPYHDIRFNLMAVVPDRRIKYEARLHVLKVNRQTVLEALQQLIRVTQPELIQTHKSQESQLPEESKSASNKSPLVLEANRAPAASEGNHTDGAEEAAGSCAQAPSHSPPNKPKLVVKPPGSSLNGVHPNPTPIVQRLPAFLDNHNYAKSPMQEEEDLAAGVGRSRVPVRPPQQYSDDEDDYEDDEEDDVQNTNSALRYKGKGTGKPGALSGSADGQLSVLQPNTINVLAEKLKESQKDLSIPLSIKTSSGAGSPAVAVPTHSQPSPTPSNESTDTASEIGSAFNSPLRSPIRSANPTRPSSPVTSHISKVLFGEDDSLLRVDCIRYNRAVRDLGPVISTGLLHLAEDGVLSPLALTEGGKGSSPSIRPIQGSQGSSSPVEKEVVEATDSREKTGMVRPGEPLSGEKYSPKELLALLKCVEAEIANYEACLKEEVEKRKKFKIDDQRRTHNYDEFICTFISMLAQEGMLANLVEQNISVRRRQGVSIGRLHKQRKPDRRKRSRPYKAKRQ
Outline: as §1

[4] = molecular target: EIF3F (UniProt O00303)
Outline: as §1

[5] = molecular target: EIF3H (UniProt O15372)
Outline: as §1

[6] = molecular target: T3, FAM105A (UniProt Q9NUU6)
T3 sequence (whole entry): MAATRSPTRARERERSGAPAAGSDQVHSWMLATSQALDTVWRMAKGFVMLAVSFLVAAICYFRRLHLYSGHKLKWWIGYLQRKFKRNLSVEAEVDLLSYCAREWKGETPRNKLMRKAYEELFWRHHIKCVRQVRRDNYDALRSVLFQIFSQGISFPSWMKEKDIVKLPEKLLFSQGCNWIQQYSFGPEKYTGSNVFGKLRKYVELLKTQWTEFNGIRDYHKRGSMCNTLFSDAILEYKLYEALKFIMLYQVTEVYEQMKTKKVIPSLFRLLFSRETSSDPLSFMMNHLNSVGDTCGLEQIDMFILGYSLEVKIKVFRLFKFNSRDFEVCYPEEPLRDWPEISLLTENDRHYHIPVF
Outline: as §1

[7] = molecular target: OTUB1 (UniProt Q96FW1)
Outline: as §1

[8] = molecular target: T4, OTUD4 (UniProt Q01804)
T4 sequence (whole entry): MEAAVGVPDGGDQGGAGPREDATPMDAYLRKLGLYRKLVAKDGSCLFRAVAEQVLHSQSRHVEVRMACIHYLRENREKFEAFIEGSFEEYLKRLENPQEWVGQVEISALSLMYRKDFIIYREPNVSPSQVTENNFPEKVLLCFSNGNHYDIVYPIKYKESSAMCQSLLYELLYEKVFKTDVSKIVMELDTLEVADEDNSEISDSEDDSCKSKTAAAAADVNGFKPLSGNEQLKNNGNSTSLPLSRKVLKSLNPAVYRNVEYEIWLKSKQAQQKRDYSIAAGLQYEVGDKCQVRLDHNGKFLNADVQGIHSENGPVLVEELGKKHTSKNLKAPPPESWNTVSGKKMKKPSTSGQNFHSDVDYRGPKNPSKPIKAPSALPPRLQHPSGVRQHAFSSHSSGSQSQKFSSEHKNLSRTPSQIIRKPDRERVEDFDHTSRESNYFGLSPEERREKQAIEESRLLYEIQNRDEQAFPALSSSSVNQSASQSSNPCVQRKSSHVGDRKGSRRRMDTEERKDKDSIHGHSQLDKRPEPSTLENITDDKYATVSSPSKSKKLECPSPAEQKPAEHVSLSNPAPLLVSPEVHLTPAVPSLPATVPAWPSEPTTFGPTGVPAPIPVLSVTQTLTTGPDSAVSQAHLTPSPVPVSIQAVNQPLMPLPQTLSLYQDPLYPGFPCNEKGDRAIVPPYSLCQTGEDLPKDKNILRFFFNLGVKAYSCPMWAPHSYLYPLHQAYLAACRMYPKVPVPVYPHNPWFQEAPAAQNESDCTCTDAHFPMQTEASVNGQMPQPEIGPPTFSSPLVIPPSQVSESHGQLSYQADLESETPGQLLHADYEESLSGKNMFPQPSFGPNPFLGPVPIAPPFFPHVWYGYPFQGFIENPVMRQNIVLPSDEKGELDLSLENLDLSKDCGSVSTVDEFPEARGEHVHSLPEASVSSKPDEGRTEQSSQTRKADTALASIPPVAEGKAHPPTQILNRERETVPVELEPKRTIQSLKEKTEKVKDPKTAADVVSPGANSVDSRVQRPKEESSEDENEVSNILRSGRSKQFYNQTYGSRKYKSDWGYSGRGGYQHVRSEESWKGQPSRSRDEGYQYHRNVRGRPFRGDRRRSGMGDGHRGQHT
Outline: as §1

[9] = molecular target: T5, OTUD5 (UniProt Q96G74)
T5 sequence (whole entry): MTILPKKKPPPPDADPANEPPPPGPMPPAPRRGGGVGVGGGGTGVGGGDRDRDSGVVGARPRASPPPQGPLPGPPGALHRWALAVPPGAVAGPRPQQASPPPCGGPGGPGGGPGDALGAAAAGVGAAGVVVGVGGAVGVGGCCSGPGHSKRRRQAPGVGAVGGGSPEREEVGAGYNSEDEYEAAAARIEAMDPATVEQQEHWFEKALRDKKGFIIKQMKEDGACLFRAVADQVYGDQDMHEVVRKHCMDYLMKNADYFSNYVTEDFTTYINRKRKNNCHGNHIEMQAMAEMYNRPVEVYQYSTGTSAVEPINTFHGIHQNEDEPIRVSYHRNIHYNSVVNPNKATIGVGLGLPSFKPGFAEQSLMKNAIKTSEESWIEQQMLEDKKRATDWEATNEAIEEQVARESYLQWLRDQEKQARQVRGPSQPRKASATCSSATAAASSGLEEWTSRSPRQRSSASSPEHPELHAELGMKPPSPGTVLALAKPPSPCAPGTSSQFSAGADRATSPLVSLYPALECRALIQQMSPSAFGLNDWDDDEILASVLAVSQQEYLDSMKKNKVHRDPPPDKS
Outline: as §1

OTUB1, sequence (Q96FW1 whole entry): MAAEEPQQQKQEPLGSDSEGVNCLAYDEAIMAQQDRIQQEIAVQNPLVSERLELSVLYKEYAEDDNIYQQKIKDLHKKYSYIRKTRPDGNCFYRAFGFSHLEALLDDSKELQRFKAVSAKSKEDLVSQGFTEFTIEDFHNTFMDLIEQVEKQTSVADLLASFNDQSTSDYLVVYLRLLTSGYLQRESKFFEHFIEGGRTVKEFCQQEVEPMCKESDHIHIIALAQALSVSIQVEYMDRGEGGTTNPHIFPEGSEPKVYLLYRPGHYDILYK
EIF3F, sequence (O00303 whole entry): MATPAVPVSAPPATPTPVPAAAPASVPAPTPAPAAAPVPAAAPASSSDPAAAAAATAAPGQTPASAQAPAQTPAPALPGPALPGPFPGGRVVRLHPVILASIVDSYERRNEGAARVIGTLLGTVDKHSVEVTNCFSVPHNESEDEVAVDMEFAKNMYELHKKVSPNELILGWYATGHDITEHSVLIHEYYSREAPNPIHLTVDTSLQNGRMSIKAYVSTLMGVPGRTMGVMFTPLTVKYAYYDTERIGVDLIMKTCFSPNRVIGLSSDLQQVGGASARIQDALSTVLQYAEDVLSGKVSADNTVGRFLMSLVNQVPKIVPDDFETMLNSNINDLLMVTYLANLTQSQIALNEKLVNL
EIF3H, sequence (O15372 whole entry): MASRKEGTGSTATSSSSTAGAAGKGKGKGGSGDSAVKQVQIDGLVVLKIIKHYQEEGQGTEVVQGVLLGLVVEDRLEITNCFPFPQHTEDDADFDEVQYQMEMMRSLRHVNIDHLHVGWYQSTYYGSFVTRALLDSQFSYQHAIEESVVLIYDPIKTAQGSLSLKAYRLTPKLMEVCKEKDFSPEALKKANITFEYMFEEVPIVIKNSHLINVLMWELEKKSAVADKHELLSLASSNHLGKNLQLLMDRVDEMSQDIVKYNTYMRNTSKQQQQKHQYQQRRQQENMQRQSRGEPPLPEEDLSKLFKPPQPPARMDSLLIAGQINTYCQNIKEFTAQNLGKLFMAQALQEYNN
ATXN3, sequence (P54252 whole entry): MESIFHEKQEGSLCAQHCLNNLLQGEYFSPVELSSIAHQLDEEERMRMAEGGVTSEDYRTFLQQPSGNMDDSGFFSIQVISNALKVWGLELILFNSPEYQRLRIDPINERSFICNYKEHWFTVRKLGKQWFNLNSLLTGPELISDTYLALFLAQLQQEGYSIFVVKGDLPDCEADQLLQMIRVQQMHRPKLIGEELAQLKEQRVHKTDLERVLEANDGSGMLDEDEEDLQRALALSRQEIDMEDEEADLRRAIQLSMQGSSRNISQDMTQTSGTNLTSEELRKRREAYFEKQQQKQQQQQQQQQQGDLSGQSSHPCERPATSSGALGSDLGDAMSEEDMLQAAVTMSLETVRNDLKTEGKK

With `CC(NC(=O)CCl)c1cccc2ccccc12` (centres undefined) the “log2 ratio of Biotin-Ahx-Ub-VS probe labelling” value (“log2 ratio” below) [1] was 0.0911, the “log2 ratio” value [2] was -0.129 and the “log2 ratio” value [3] was -4.13 (active). The “log2 ratio” value [4] was -0.0141, the “log2 ratio” value [5] was -0.0531 and the “log2 ratio” value [6] was -0.022. The “log2 ratio” value [7] was -0.352, the “log2 ratio” value [8] was -1.01 (active) and the “log2 ratio” value [9] was -0.234.
